Experimental findings from PubChem BioAssay (Tox21) are described below.

Records with an inconclusive call do not appear. Values without a mark were called inactive. The call rests on the fitted dose curve.
On the % scale 0 is the no-effect control and ±100 the full control effect.

D(2) dopamine receptor (Homo sapiens), sequence (P14416 whole entry, looked up): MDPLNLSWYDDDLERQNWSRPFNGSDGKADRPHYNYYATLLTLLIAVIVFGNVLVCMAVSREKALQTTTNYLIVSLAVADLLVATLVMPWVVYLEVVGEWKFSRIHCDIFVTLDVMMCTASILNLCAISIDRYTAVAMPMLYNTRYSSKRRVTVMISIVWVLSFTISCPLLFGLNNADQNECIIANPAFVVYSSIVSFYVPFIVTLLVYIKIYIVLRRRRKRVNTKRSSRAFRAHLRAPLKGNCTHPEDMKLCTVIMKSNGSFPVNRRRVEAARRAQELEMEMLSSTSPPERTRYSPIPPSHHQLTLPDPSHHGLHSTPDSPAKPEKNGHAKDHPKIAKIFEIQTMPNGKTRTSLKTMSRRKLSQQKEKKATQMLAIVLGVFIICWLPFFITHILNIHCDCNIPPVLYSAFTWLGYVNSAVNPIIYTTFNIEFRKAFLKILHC
Beta-2 adrenergic receptor (Homo sapiens), sequence (P07550 whole entry, looked up): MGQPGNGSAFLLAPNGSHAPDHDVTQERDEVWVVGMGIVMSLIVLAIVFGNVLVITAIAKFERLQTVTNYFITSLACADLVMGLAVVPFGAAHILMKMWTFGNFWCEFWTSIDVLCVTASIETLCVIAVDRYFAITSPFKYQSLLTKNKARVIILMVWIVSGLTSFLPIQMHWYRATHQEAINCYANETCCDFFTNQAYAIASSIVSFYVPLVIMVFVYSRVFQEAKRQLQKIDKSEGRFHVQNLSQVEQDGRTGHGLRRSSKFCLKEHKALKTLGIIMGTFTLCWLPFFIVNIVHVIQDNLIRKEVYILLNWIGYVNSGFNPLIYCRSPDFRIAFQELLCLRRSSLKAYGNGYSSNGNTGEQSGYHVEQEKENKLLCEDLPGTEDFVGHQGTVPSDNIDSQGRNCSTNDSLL

The first experiment has as its target Beta-2 adrenergic receptor (Homo sapiens) (UniProt P07550). The experiment can be described thus: Adrenergic beta2 receptor (ADRB2) small molecule antagonists, cell-based qHTS assay (AID 1963592). Further: nearly all actives have a fitted effect of over 50% in size. Conditions: CHO-ADRB2 cells, isoproterenol-stimulated cAMP HTRF ratio, 0.5 h; series mostly up to 92.4 µM; activity change, negative = inhibition: at the top concentration. In outline: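 Cells (CHO, stable ADRB2 overexpression) incubated 18-20hr at 37C; compounds added from DMSO; agonist mix (1nM isoproterenol, 100uM IBMX, 25uM Ro-20-1724) added; 0.5hr RT; d2-cAMP and anti-cAMP-cryptate added; 1hr RT; 665/615 nm read.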
On the technique in general: In qHTS, concentration-response curves come from the screen itself.
Take `CCOC(=O)C1=C(C)NC(C)=C(C(=O)OC)C1c1cccc(Cl)c1Cl` (stereo not drawn): the “activity change, negative = inhibition” value was -12.4% [at 42.5 µM].

For the compound `Clc1ccnc(Cl)n1`, the “activity change, negative = inhibition” value is 1.23%.

Regarding `OCC(CO)(CO)COCC(CO)(CO)CO`, the “activity change, negative = inhibition” value was -12.5%.

Regarding `OCc1ccccn1`, the “activity change, negative = inhibition” value was -16.1% [at 42.5 µM].

In the case of `CCCCC`, the “activity change, negative = inhibition” value was 3.47%.

Regarding `Cc1ccc2c(c1)c1c3n2CCNC3CCC1` (stereo not drawn), the “activity change, negative = inhibition” value is -7.87% [at 42.5 µM].

Turning to `CCOc1ccccc1N`, the “activity change, negative = inhibition” value was 1.63%.

`CC(C(=O)O)c1ccc(C(=O)c2ccccc2)s1` (stereo not drawn): the “activity change, negative = inhibition” value is 1.57% [at 42.5 µM].

Regarding `CCCCCCC(=O)OCC`, the “activity change, negative = inhibition” value was -6.44%.

Regarding `NS(=O)(=O)c1cc(C(=O)NN2C[C@H]3[C@H]4CCC(C4)[C@H]3C2)ccc1Cl`, the “activity change, negative = inhibition” value was 0.95% [at 42.5 µM].

For `CC(CC(C#N)(c1ccccc1)C(C)C)N(C)C` (stereo not drawn), the “activity change, negative = inhibition” value is 5.05% [at 42.5 µM].

Turning to `O=P(O)(O)C(O)(Cc1cccnc1)P(=O)(O)O`, the “activity change, negative = inhibition” value was 8.23% [at 42.5 µM].

On to `C=CCCCC`, for which the “activity change, negative = inhibition” value is -2.52%.

In the case of `CCCCCCCC1CCCC1=O` (stereo not drawn), the “activity change, negative = inhibition” value is -10.3%.

Another experiment shares this target. The experiment can be described thus: Adrenergic beta2 receptor (ADRB2) small molecule agonists, cell-based qHTS assay (AID 1963593).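 Further: CHO cells stably overexpressing human ADRB2.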 To be noted: CHO-ADRB2 cells, cAMP HTRF, 30 min; series mostly up to 42.5 µM; activation: at the top concentration. In short, it runs like this:
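CHO cells stably over-expressing ADRB2 were plated overnight at 37C, then dosed with compounds plus a stimulation mix containing 100uM IBMX and 25uM Ro-20-1724 for 0.5hr at room temperature. cAMP was measured by HTRF competition, 1hr.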
Take `CCCCCCC(CO)CCCC` (stereo not drawn): the “activation” value is 5.9% [at 92.4 µM].

In the case of `CO[Si](CCCS)(OC)OC`, the “activation” value is -22.8% [at 92.4 µM].

Take `NC(=O)C(=O)N/N=C/c1ccc([N+](=O)[O-])o1`: the “activation” value was 19.1%.

With `CC(C)OC(=O)C(C(=O)OC(C)C)=C1SC=CS1`, the “activation” value was -6.48%.

As for `O=S(O)O`, the “activation” value was -15.9% [at 19 µM].

Consider `COc1cc(C(=O)NS(=O)(=O)c2ccccc2C)ccc1Cc1cn(C)c2ccc(NC(=O)OC3CCCC3)cc12`, for which the “activation” value was 3.75%.

Regarding `CC(=O)N(CC(O)CN(C(C)=O)c1c(I)c(C(=O)NCC(O)CO)c(I)c(C(=O)NCC(O)CO)c1I)c1c(I)c(C(=O)NCC(O)CO)c(I)c(C(=O)NCC(O)CO)c1I` (stereo not drawn), the “activation” value was -3.57%.

For the compound `CCCCCCCCCCCCS(=O)(=O)Cl`, the “activation” value is -24.4% [at 19 µM].

Turning to `CCOC(=O)/C=C/C(=O)O`, the “activation” value is 6.65% [at 92.4 µM].

Take `CC(C(=O)O)c1ccc(C(=O)c2ccccc2)s1` (stereo not drawn): the “activation” value is 5.98%.

`NS(=O)(=O)c1cc(C(=O)NN2C[C@H]3[C@H]4CCC(C4)[C@H]3C2)ccc1Cl`: the “activation” value was 18.9%.

A further experiment has as its target D(2) dopamine receptor (Homo sapiens) (UniProt P14416). As to the kind of experiment: Dopamine D2 receptor (DRD2) small molecule agonists, cell-based qHTS assay (AID 1963594). Further: nearly all actives have a fitted effect of over 35% in size. To be noted: HEK293-DRD2 cAMP HTRF, agonist mode, 30 min; series mostly up to 92.4 µM; activation: at the top concentration. In outline: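 HEK293 cells stably expressing human DRD2, pre-treated with PDE inhibitor Ro20-1724 (0.1 mM final) and compound 10 min at room temperature, then stimulated with NKH477 (200nM […]) for 30 min. cAMP read by HTRF (665/620 nm).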
With `CC(C)OCC1CO1` (stereo not drawn), the “activation” value was 2.97%.

`S=C(SSSSSSC(=S)N1CCCCC1)N1CCCCC1`: the activation was -0.326% [at 19 µM].

Regarding `CO[Si](CCCS)(OC)OC`, the “activation” value was -3.17%.

Consider `CC(C)OC(=O)C(C(=O)OC(C)C)=C1SC=CS1`, for which the “activation” value was 3.1% [at 42.5 µM].

For the compound `O=S(O)O`, the activation is 2.66% [at 19 µM].

Consider `COc1cc(C(=O)NS(=O)(=O)c2ccccc2C)ccc1Cc1cn(C)c2ccc(NC(=O)OC3CCCC3)cc12`, for which the “activation” value was 5.97% [at 42.5 µM].

In the case of `CC(C)(C)N(CCO)CCO`, the “activation” value was 0.514%.

As for `O=CCCc1ccccc1`, the “activation” value is -2.72%.

On to `Cc1oc(-c2ccccc2)nc1CCC(=O)c1ccc(CC2SC(=O)NC2=O)cc1` (stereo not drawn), for which the “activation” value was -2.78% [at 42.5 µM].

Consider `CCCCNc1ccc(NCCCC)c2c1C(=O)c1ccccc1C2=O`, for which the activation was 6.31% [at 19 µM].

With `O=C(O)c1ccncc1`, the “activation” value was 2.76%.

As to `Clc1cc(Cl)c(-c2c(Cl)c(Cl)cc(Cl)c2Cl)cc1Cl`, the “activation” value was -0.647% [at 42.5 µM].

For `CC(=O)N(CC(O)CN(C(C)=O)c1c(I)c(C(=O)NCC(O)CO)c(I)c(C(=O)NCC(O)CO)c1I)c1c(I)c(C(=O)NCC(O)CO)c(I)c(C(=O)NCC(O)CO)c1I` (stereo not drawn), the “activation” value is -1.64% [at 42.5 µM].

For the compound `CCCCCCCCCCCCS(=O)(=O)Cl`, the activation was 0.808% [at 19 µM].

As for `CCNC(=O)N1CCN(CCCC(c2ccc(F)cc2)c2ccc(F)cc2)CC1`, the “activation” value was -6.85% [at 42.5 µM].

For `CCc1cc(Cc2cc(CC)cc(C(C)(C)C)c2O)c(O)c(C(C)(C)C)c1`, the “activation” value was 3.18%.

As to `CCC1=C(C)CN(C(=O)NCCc2ccc(S(=O)(=O)NC(=O)NC3CCC(C)CC3)cc2)C1=O` (stereo not drawn), the “activation” value was -9.46% [at 42.5 µM].

For the compound `CCOC(=O)C1=C(C)NC(C)=C(C(=O)OC)C1c1cccc(Cl)c1Cl` (stereo not drawn), the “activation” value was -8.05% [at 42.5 µM].

In the case of `Clc1ccnc(Cl)n1`, the “activation” value was 0.574%.

Regarding `OCC(CO)(CO)COCC(CO)(CO)CO`, the “activation” value was 8.46%.

Regarding `OCc1ccccn1`, the “activation” value is -12.3% [at 42.5 µM].

With `CCOC(=O)/C=C/C(=O)O`, the “activation” value is -1.66%.

With `CCCCC`, the “activation” value was 3.12%.

In the case of `Cc1ccc2c(c1)c1c3n2CCNC3CCC1` (stereo not drawn), the “activation” value was -1.26% [at 42.5 µM].

For `CCOc1ccccc1N`, the “activation” value is 0.607%.

Take `CC(C(=O)O)c1ccc(C(=O)c2ccccc2)s1` (stereo not drawn): the “activation” value is -3.48% [at 42.5 µM].

As to `CCCCCCC(=O)OCC`, the “activation” value was 1.27%.

With `NS(=O)(=O)c1cc(C(=O)NN2C[C@H]3[C@H]4CCC(C4)[C@H]3C2)ccc1Cl`, the “activation” value is -25.8% [at 42.5 µM].

For `CC1(C)S[C@@H]2[C@H](NC(=O)C(C(=O)O)c3ccccc3)C(=O)N2[C@H]1C(=O)O` (stereo partly drawn), the “activation” value is 0.86% [at 42.5 µM].

For the compound `CC(CC(C#N)(c1ccccc1)C(C)C)N(C)C` (stereo not drawn), the “activation” value is 3.63% [at 42.5 µM].

`O=P(O)(O)C(O)(Cc1cccnc1)P(=O)(O)O`: the “activation” value is -0.0044% [at 42.5 µM].

Regarding `C=CCCCC`, the “activation” value was 0.0715%.

On to `CCCCCCCC1CCCC1=O` (stereo not drawn), for which the “activation” value is 0.275%.
